Assay type in all cases: functional
For assay [1], the system named is Plasmodium falciparum. Description: GSK_TCMDC: Inhibition of Plasmodium falciparum 3D7 in whole red blood cells, using parasite LDH activity as an index of growth. Test compounds present at 2uM.
The subject of assay [2] is Plasmodium falciparum. As to the kind of experiment: GSK_TCMDC: Inhibition of Plasmodium falciparum Dd2 in whole red blood cells, using parasite LDH activity as an index of growth. Test compounds present at 2uM.
Another assay has as its system HepG2. As to the kind of experiment: GSK_TCMDC: Percent inhibition of human HepG2 cell line. Test compounds present at 10uM.

This is an account of results in ChEMBL document CHEMBL1157539, “Thousands of chemical starting points for antimalarial lead identification” (Nature, 2010).

Each structure is given as a SMILES string.

The term Inhibition denotes the change of the read-out against control, counted positive when it falls. Lower therefore signals a response near the control. On to `COc1ccc(C(=O)NCc2ccc(N)nc2C)cc1Nc1ncc(-c2cccc(N(C)C)c2)cn1`, for which the Inhibition came out at 89% in the assay on Plasmodium falciparum [1], 68% in the assay with Plasmodium falciparum [2] and 9% in the assay with HepG2.

Turning to `Cc1cc(Oc2cc(NC(=O)c3sc4ncn(Cc5ccccc5F)c(=O)c4c3C)cc([N+](=O)[O-])c2)ccc1Cl`, the values for the Inhibition with Plasmodium falciparum [1], in the assay on Plasmodium falciparum [2] and in the assay on HepG2 were 94%, 24% and 2%, respectively.

For the molecule `COc1cc2c(cc1N1CC(C)NC(C)C1)N(C(=O)c1ccc(-c3ccc(-c4ncc[nH]4)cc3C)cc1)CC2` (stereo unspecified), the Inhibition with Plasmodium falciparum [1] was found to be 98%; with Plasmodium falciparum [2], 58%; in the assay on HepG2, 7%.

`CCn1ccc2c(N3CCCCS3(=O)=O)cc(C(=O)N[C@@H](Cc3ccccc3)[C@H](O)CNC(C)(C)c3cccc(C(F)(F)F)c3)cc21`: the results for the Inhibition in the assay with Plasmodium falciparum [1], in the assay on Plasmodium falciparum [2] and in the assay on HepG2 were 97%, 98% and 6%, respectively.

As for `O=[N+]([O-])c1cccc(-n2nc(NCc3ccc(Cl)cc3)nc2-c2ccc(F)c(C(F)(F)F)c2)c1`, the Inhibition was 98% in the assay with Plasmodium falciparum [1], 93% in the assay with Plasmodium falciparum [2] and 6% in the assay on HepG2.

Consider `CCOC(=O)C1=C(C)NC2=C(C(=O)CCC2)C1c1cn(Cc2ccc(Cl)cc2Cl)nc1-c1ccccc1` (stereo unspecified), for which the values for the Inhibition in the assay with Plasmodium falciparum [1], with Plasmodium falciparum [2] and in the assay on HepG2 were 100%, 96% and 0%, respectively.

Turning to `COc1cc(C=NN=c2cc(C)[nH]c3ccccc23)cc(OC)c1OC`, the values for the Inhibition in the assay on Plasmodium falciparum [1], with Plasmodium falciparum [2] and in the assay with HepG2 were 100%, 95% and 5%, respectively.

Turning to `CN1CCN(CCCN(Cc2csc(-c3ccc(CNCc4ccccc4)cc3)n2)S(=O)(=O)c2ccccc2Cl)CC1.O=C(O)C(F)(F)F`, the Inhibition turned out to be 93% in the assay on Plasmodium falciparum [1], 81% with Plasmodium falciparum [2] and 13% with HepG2.

In the case of `Cc1[nH]c(C)c(-c2csc3ccccc23)c(=O)c1Cl`, the figures for the Inhibition in the assay with Plasmodium falciparum [1], in the assay with Plasmodium falciparum [2] and in the assay on HepG2 were 97%, 75% and 7%, respectively.

On to `COc1ccc(NC(=O)c2ccc(OCCCCCCCOc3ccc(C(=O)Nc4ccc(OC)c(N5CCN(C)CC5)c4)cc3)cc2)cc1N1CCN(C)CC1.O=C(O)C(=O)O`, for which the figures for the Inhibition in the assay on Plasmodium falciparum [1], with Plasmodium falciparum [2] and with HepG2 were 96%, 91% and 98%, respectively.

Take `Cc1cccc2nc(-c3cccc(-c4cccc(CNCc5cnn(-c6ccccc6)n5)c4)c3)[nH]c12.O=C(O)C(F)(F)F`: the Inhibition in the assay on Plasmodium falciparum [1] was 99%; in the assay with Plasmodium falciparum [2], 38%; in the assay with HepG2, 12%.

Regarding `COc1ccc2nc3cc(Cl)ccc3c(NCCCCN)c2c1.Cl`, the Inhibition in the assay with Plasmodium falciparum [1] is 100%; in the assay with Plasmodium falciparum [2] it was 62%; with HepG2, 52%.

In the case of `CCOC(=O)c1c(CN(CC)CC)n(-c2ccccc2)c2cc(Br)c(O)cc12`, the Inhibition was 93% with Plasmodium falciparum [1], 46% in the assay with Plasmodium falciparum [2] and 14% in the assay on HepG2.

As to `Cl.O=C1CSc2ccc(CNC3CCN(CCc4c(F)cnc5ccc(F)cc45)CC3)nc2N1`, the Inhibition came to 97% in the assay with Plasmodium falciparum [1], 16% in the assay on Plasmodium falciparum [2] and 13% in the assay with HepG2.

In the case of `Cl.N[C@@H](CCNCc1ccc(-c2cccnc2)cc1)Cc1ccc(F)c(F)c1`, the Inhibition in the assay on Plasmodium falciparum [1] amounted to 98%; with Plasmodium falciparum [2] it was 57%; with HepG2, 45%.

In the case of `O=C(Nc1cc(C(F)(F)F)cc(C(F)(F)F)c1)N1CCC(CCN2CCC(c3c[nH]c4ccccc34)CC2)CC1`, the Inhibition with Plasmodium falciparum [1] is 91%; in the assay with Plasmodium falciparum [2], 16%; with HepG2 it was 17%.

For the molecule `COc1ccc(Cl)cc1N1CCN(CCCNC(=O)c2ccc(-c3nc4cc(Cl)c(F)cc4[nH]3)cc2)CC1`, the Inhibition in the assay with Plasmodium falciparum [1] amounted to 100%; in the assay with Plasmodium falciparum [2], 98%; in the assay on HepG2, 3%.

As to `Cl.N#Cc1ccc(-c2ccc(C(=O)Nc3ccc4c(c3)CCN(C3CCC3)CC4)nc2)cn1`, the Inhibition is listed as 85% with Plasmodium falciparum [1], 15% in the assay on Plasmodium falciparum [2] and 24% in the assay with HepG2.

On to `COc1cccc(CN2Cc3ccccc3OC3(CCN(Cc4c[nH]c5cnccc45)CC3)C2)c1.O=C(O)C(F)(F)F`, for which the Inhibition is 83% with Plasmodium falciparum [1], 83% in the assay with Plasmodium falciparum [2] and 39% in the assay with HepG2.

`Cc1oc(-c2ccc(Cl)cc2)cc1C(=O)NCCC1CCN(CCCCCNC(=O)/C=C/c2ccc(Cl)c(Cl)c2)CC1`: the Inhibition with Plasmodium falciparum [1] was found to be 100%; in the assay with Plasmodium falciparum [2], 88%; in the assay on HepG2, 100%.

As to `Cc1sc2cc(Cl)cc(Cl)c2c1S(=O)(=O)Nc1ccc2nccc(N3CCNCC3)c2c1.Cl`, the Inhibition in the assay on Plasmodium falciparum [1] was 100%; in the assay with Plasmodium falciparum [2] it was 99%; in the assay with HepG2, 24%.

As for `Cc1cnc(C(=O)Nc2cccc(-c3csc(-c4nc5ccccc5[nH]4)c3)c2)cn1`, the results for the Inhibition in the assay on Plasmodium falciparum [1], with Plasmodium falciparum [2] and in the assay on HepG2 were 98%, 80% and 31%, respectively.

In the case of `O=C(Nc1cccc(-c2ccc(-c3nc4cc(F)ccc4[nH]3)cc2)c1)c1ccoc1`, the Inhibition stood at 85% in the assay on Plasmodium falciparum [1], 6% with Plasmodium falciparum [2] and 39% with HepG2.

Regarding `Cc1onc(-c2c(Cl)cccc2Cl)c1C(=O)NC1=NC(C)(C)ON1c1ccccc1`, the Inhibition with Plasmodium falciparum [1] is on record as 97%; with Plasmodium falciparum [2] it was 36%; in the assay with HepG2, 6%.

In the case of `O=C1COc2ccccc2N1C/C=C(\CN1CCC(c2ccccc2)CC1)c1cc(Cl)cc(Cl)c1`, the Inhibition in the assay on Plasmodium falciparum [1] was determined as 91%; in the assay with Plasmodium falciparum [2], 72%; in the assay on HepG2, 14%.

Consider `COc1cc(Nc2ccc3cc(S(=O)(=O)N4CCCCC4C)ccc3n2)cc(OC)c1OC` (stereo unspecified), for which the Inhibition worked out at 88% in the assay with Plasmodium falciparum [1], 78% with Plasmodium falciparum [2] and 0% in the assay on HepG2.

As to `Cn1ccnc1CNC(=O)c1ccc(-c2cccc(-c3nc4cc(F)ccc4[nH]3)c2)cc1`, the Inhibition is 96% with Plasmodium falciparum [1], 8% in the assay on Plasmodium falciparum [2] and 8% with HepG2.
